Compound activity (PubChem BioAssay)
Sm TGR block – S. mansoni TGR enzyme inhibition | purified TGR, DTNB reduction, TNB absorbance 405 nm | Potency, µM (series often up to 114 µM), for inactives: at the top dose activity change, negative = inhibition, hits mostly inhibitors | hit rate 3% among 360,000; also: potency is read from the fitted curve at half-maximal effect; nearly all actives have a fitted effect of over 60% in size
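TGR 20 nM + NADPH 100 uM (dispensed conc.), cpd preinc 15 min RT; start with NADPH (500 uM addition) then DTNB (15 mM addition). Kinetic TNB absorbance, 405 nm filter. Four-parameter Hill fit across titration.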
Pf growth 96h – inhibits malaria parasite growth, 96 h. hit rate 6.9% among 320,000. AID 504834. Potency, µM (series often up to 28.7 µM), for inactives: at the highest dose activity change, negative = inhibition, usual class: inhibitors. P. falciparum luciferase reporter growth, 96 h; also: potency is read from the fitted curve at half-maximal effect
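Two parasite generations (96 h, 37 C, 5% CO2) of compound exposure in infected erythrocytes (0.05% parasitemia, 2% hematocrit). Luciferase-reporter P. falciparum; decreased luminescence indicates inhibited growth, aimed at apicoplast-acting delayed death.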
FBPA Giardia inh – Giardia lamblia aldolase inhibition. purified Giardia FBPA. AID 2451. Potency, µM (series often up to 59.6 µM), for inactives: at the top dose activity, negative = inhibition, usual class: inhibitors. A8B2U2. hit rate 0.71% among 290,000; also: potency is read from the fitted curve at half-maximal effect; nearly all actives have a fitted effect of over 55% in size
Target sequence (A8B2U2 whole entry, looked up): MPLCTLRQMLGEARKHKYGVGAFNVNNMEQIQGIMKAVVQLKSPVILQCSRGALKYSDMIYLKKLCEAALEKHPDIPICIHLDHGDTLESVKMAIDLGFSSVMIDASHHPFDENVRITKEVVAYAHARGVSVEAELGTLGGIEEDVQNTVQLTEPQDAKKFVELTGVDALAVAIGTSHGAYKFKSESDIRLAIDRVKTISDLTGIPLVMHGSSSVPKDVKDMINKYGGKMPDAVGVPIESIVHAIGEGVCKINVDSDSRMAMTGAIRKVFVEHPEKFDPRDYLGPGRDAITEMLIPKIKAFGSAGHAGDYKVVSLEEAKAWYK
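Giardia FBPA (40 nM reagent) was preincubated 10 min at RT with compound (up to 57.5 uM final), then substrate plus GAPDH/TPI/NAD/arsenate coupling system with diaphorase/resazurin was added; resorufin fluorescence (525/598 nm) was read after 20 min.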
HCMV inh – human cytomegalovirus inhibition | HFF cells, HCMV-luciferase reporter, 72 h; active compounds read low | activity change, negative = inhibition, % at 57.5 µM | hit rate 4.5% among 410,000 | AID 1259415; in the data active = activity change below about -60%; inconclusive = no clear call, values can overlap the other calls; inactive = above about -39%
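Two compound doses tested in HFFs infected with HCMV-luciferase, MOI 1 PFU/cell, 72 h at 37C. Lysate luminescence read with OneGlo; data normalized against buffer-only and 10uM Salinomycin inhibitor controls.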
Pf growth 48h – P. falciparum growth inhibition at 48 hours (one generation); P. falciparum luciferase growth in erythrocytes, 48 h; Potency, µM (series often up to 28.7 µM), without a hit: top-dose activity change, negative = inhibition, hits mostly inhibitors; AID 504832; hit rate 5.9% among 310,000; also: potency is read from the fitted curve at half-maximal effect
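Here the parasites carry a stable luciferase gene and grow inside erythrocytes in Albumax-based RPMI medium with compound for one erythrocytic cycle. Activity is scored as loss of luminescent signal.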
Starred values were filed as active, the others as inactive; ? = inconclusive; . = not tested or not shown; [ ] = dose if it differs, or a comment. Rows were chosen to be rich in hits. Some 14% of all compounds tested hit in one or more screens of this group. Unless noted, calls follow the shape of the dose curve; as a rule, active = well fitted curve in the direction sought with a large enough effect; inconclusive = small, poorly fitted or top-dose-only effect, or another doubt; inactive = no such curve, though single readings can be large; an effect the other way counts as inactive or inconclusive. % is scaled to controls: 0 for no effect and ±100 for the full control effect.

SMILES | Sm TGR block | Pf growth 96h | FBPA Giardia inh | HCMV inh | Pf growth 48h
O=C(Nc1ccccc1C(F)(F)F)c1cc(-c2ccccc2O)on1 | 0% | 0.47µM* | 1% | 25 | 1µM*
COc1ccc(-c2nc(CSCC(=O)N3CCN(c4cc(Cl)ccc4C)CC3)c(C)o2)cc1 | -10% | . | . | -80* | .
CN(C)CCNC(=O)c1coc(=O)c(Br)c1 | 0% | ? | 9% | 13 | -24%
O=C(NNC(=O)C1CCC1)c1ccc(F)cc1 | . | . | . | -1 | .
Cc1ccc(Cl)cc1Nc1nc2ccccc2c2nncn12 | 0% | . | . | -13 | .
Cc1cc(O)cc2c1C1CCC3(C)C(O)CCC3C1C=C2 (centres undefined) | . | . | . | 55 | .
Cc1ccc(OCC(=O)c2cc(C)n(CC(F)(F)F)c2C)c([N+](=O)[O-])n1 | -26% | 37%[1.15 µM] | -1% | -30 | 21%
Cc1nc2ccc(NC(=O)[C@@H](NC(=O)c3c(F)cccc3F)C(C)C)cc2s1 | -8% | ? | . | 25 | 2.1µM*
Cc1ccnn1CC(=O)N/N=C/c1ccc([N+](=O)[O-])s1 | -24% | 7.4µM* | -6% | ? | ?
CN1CCN(C(=O)c2cc3cc(F)ccc3[nH]2)CC1 | 11% | 0% | 6% | 93 | 15µM*
COCc1cccc(-c2csc(C(O)c3cccc(OC)c3)n2)c1 (centres undefined) | . | . | . | -24 | .
COCCNC(=O)C1(C)CCCN(C(=O)c2ccc(C(F)(F)F)cc2)C1 (centres undefined) | . | . | . | 34 | .
O=[N+]([O-])c1ccc2c(c1)ncn2CCc1ccccc1 | 2% | 0.52µM* | -9% | ? | ?
COCCn1c(=O)c(-c2ccccc2)nc2cnc(N3CCN(C)CC3)nc21 | . | . | 4% | . | .
CCOc1cc(S(=O)(=O)N(CC)CC)c(OCC)cc1-n1cnnn1 | 5% | -2% | -5% | -13 | 1%
Cc1cc(C(=O)CSc2cccc[n+]2[O-])c(C)n1-c1ccc(Br)cc1 | -1% | 6.6µM* | -4% | . | 17%
CCOC(=O)Cn1c(CN2CCN(C(c3ccccc3)c3ccccc3)CC2)nc2c1c(=O)n(C)c(=O)n2C | -24% | 1.9µM* | -6% | 0 | 4.1µM*
O=C1/C(=C/c2ccccc2)CN(C(=O)CCN2CCOCC2)C/C1=C\c1ccccc1 | . | . | . | -33 | .
CN1CCN(c2nc(-c3ccc4c(c3)OCO4)nc3ccccc23)CC1 | . | . | 3% | . | .
Cc1ccc(/C=N/n2c(-c3ccccc3)n[nH]c2=S)cc1 | 9% | 8% | 23% | -21 | 10%
CCOc1ccc(C(C)NC(=S)NCc2ccc(F)cc2)cc1 (centres undefined) | 5% | -19% | -10% | ? | ?
CCS(=O)(=O)c1ccc(-c2cccc(NC(=O)c3ccco3)c2)nn1 | -11% | ? | . | -34 | ?
CCOC(=O)C1=C(C)N=C2SC(C(=O)OC)=CC(=O)N2C1c1cc(OC)c(OC)c(OC)c1 (centres undefined) | -7% | -6% | -2% | 7 | 4.7µM*
NS(=O)(=O)c1ccc(N/N=C/c2cn(-c3ccccc3)nc2-c2cccs2)c([N+](=O)[O-])c1 | 4% | 3.3µM* | 7% | -113* | 1.5µM*
CN(C)CCCN(C(=O)c1ccc2c(c1)OCCO2)c1nc2ccc(Cl)cc2s1 | -10% | 12µM* | . | -10 | 10µM*
SMILES | Sm TGR block | Pf growth 96h | FBPA Giardia inh | HCMV inh | Pf growth 48h
CCOC(=O)c1sc2nc(C)nc(SC(C)C(=O)NC3CC3)c2c1C (centres undefined) | 1% | 47% | . | -23 | -11%
COc1ccc(C2C=C(c3ccccc3)Nc3nc(CCCO)nn32)cc1 (centres undefined) | 25µM* | ? | -9% | 11 | ?
CN1CCN(C(=O)c2ccc(N3CC4ON=C(c5c(F)cccc5Cl)C4C3)cc2)CC1 (centres undefined) | . | . | . | -13 | .
COc1ccc(C(C(=O)NC2CCCCC2)N(CC2CCCO2)C(=O)C2COc3ccccc3O2)cc1OC (centres undefined) | 0% | 1% | 0% | -14 | 12µM*
COc1c2ccccc2nn1-c1ccc(I)cc1 | . | . | . | 66 | .
COC(=O)C[C@H]1C[C@H]2c3cc(NC(=O)C4CCOCC4)ccc3O[C@H]2[C@@H](CO)O1 | . | . | . | -4 | .
CCCCCCCCN1C(=O)[C@H](CC(=O)NCCc2ccccc2OC)C[C@@]2(C(=O)OC)CC(C)(C)CC=C12 | . | . | . | 105 | .
O=C(N/N=C/c1coc2ccccc2c1=O)c1cc(Br)c(O)c(Br)c1 | -16% | ? | -8% | -37 | 17%
CCC(=O)C1=C(c2ccc(F)cc2)N(C(=O)CC)n2cnnc2S1 | ? | . | . | -82* | .
CCN(CC)CCCNC(=O)c1cc2cc(Cl)ccc2nc1N | . | . | . | -26 | .
CCOC(=O)Nc1ccc(NS(=O)(=O)c2ccc(C)cc2)cc1 | -22% | -29% | -4% | 56 | 0%
Cc1cccc(OCc2nc(C#N)c(NCc3ccccc3Cl)o2)c1 | 3% | . | . | 26 | .
C=CCNC(=O)c1ccc(C2SCC(=O)N2Cc2ccco2)cc1 (centres undefined) | 28µM* | ? | 3% | 63 | -20%
O=C(/C=C/c1ccco1)N(Cc1ccccc1)C1CCS(=O)(=O)C1 (centres undefined) | 3.2µM* | 11% | -1% | -4 | 0%
COC(=O)c1ccccc1NC(=O)CN1CCC(C(=O)c2ccc3c(c2)OCCO3)CC1 | -1% | 1.5µM* | 15% | -25 | 8%
CCC(=NC1CCN(Cc2ccccc2)CC1)c1c(O)[nH]c(=O)[nH]c1=O | ? | 5.2µM* | 1% | -2 | ?
Cn1c(=O)c2sc3c(c2n(CC(=O)Nc2ccccc2)c1=O)COC(C)(C)C3 | -3% | ? | . | -6 | ?
CC(=O)OCC1OC(n2cc(F)c(=O)[nH]c2=O)C(OC(C)=O)C1OC(C)=O (centres undefined) | . | . | . | -17 | .
COc1ccc(Nc2ccncc2[N+](=O)[O-])cc1 | 0% | ? | 9% | -71* | 0%
